A selection: hits, their analogues and other compounds. The true share with any hit is near 3.4%.
PLCg1 inh – PLC-gamma1 enzyme inhibitors, primary screen, biochemical, fluorescence, purified enzyme | 1-phosphatidylinositol 4,5-bisphosphate phosphodiesterase gamma-1 (Homo sapiens), P19174 | fluorogenic substrate | inhibition, % at 12.2 µM | AID 720700, 2013 | 0.84% of 370,000 active
ADAM17 inh – ADAM17 inhibitors, primary screen, biochemical, QFRET. Disintegrin and metalloproteinase domain-containing protein 17 (Homo sapiens), P78536. recombinant ADAM17, EDANS/DABCYL FRET peptide cleavage. inhibition, % at 6.95 µM. 0.83% of 370,000 active. AID 720648, 2013;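 active = inhibition above the mean of compounds lying between control limits plus 3 SD, set per campaign, cut at about 8.5% in these data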
KLK7 zymogen act – proKLK7 zymogen activators, primary screen, biochemical, fluorescence intensity; purified proKLK7, EDANS-DABCYL substrate fluorescence; 100% is mature enzyme control, 0% vehicle; activation, % at 7 µM; 0.9% of 370,000 active;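 active = activation above the mean of all tested compounds plus 3 SD, computed per campaign excluding outliers beyond control limits, cut at about 13% in these data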
sPLA2-III inh – human group III sPLA2 inhibitors, primary screen, biochemical, QFRET, BODIPY PC-A2 liposome substrate; Group 3 secretory phospholipase A2 (Homo sapiens), Q9NZ20; QFRET BODIPY PC-A2 liposome hydrolysis, fluorescence; inhibition, % at 12.2 µM; 0.56% of 370,000 active; AID 743126, 2013;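 active = inhibition above mean plus 3 SD of compounds lying within the high and low control bounds, cut at about 19% in these data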
PLCb3 inh – human PLC-beta3 inhibitors, primary screen, biochemical, fluorescence. Purified PLC-beta3, fluorogenic substrate. inhibition, % at 12.2 µM. 0.18% of 370,000 active; in the data active = inhibition above about 11%
ADAM10 inh – human ADAM10 inhibitors, primary screen, biochemical, QFRET, HTS; AID 720582, 2013; recombinant ADAM10, EDANS/DABCYL FRET peptide cleavage, 3 h; 0.62% of 370,000 active; inhibition, % at 7 µM; Disintegrin and metalloproteinase domain-containing protein 10 (Homo sapiens), O14672;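 active = inhibition above a per-campaign cutoff equal to the mean of compounds falling between control-based bounds plus 3 SD, cut at about 20% in these data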
Target sequence (O14672 214-748 limits assumed): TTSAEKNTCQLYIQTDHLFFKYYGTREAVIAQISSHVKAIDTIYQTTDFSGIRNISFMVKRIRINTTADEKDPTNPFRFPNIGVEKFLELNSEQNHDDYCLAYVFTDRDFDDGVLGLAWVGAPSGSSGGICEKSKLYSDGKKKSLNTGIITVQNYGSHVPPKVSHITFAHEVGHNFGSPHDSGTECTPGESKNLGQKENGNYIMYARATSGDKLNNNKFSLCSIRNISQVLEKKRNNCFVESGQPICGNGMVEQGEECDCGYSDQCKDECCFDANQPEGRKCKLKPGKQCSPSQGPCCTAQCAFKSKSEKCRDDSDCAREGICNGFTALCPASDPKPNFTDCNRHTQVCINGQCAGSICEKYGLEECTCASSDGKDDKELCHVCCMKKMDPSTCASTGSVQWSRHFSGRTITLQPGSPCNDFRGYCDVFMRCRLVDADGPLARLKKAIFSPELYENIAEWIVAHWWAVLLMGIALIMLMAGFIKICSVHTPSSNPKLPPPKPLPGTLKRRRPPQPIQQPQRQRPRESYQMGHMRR
PLCgamma1 ctr – PLC-gamma1 enzyme inhibitors, counter-screen for PLC-beta3 inhibitor project, biochemical, fluorescence | shares compounds with PLCg1 inh | purified PLC-gamma1, fluorogenic substrate | inhibition, % at 12.3 µM | 3.1% of 3,300 active | AID 743258, 2014
PLCbeta3 conf – PLC-beta3 inhibitor confirmation, biochemical, fluorescence, purified enzyme | shares compounds with PLCg1 inh | 1% of 3,300 active | fluorogenic substrate fluorescence | inhibition, % at 12.3 µM; in the data active = inhibition above about 11%
Numbers stand for hits. Cut-off read from the data, not from the text of the source, unless noted: active = inhibition above about 9.5%; inactive = the rest.

Screening COc1ccc(C(=O)NN=C(Cc2ccccc2)Cc2ccccc2)cc1OC returned PLCg1 inh 11, ADAM17 inh inactive, KLK7 zymogen act inactive, sPLA2-III inh inactive, PLCb3 inh inactive, ADAM10 inh inactive, PLCgamma1 ctr inactive and PLCbeta3 conf inactive.
For O=C1CC(=O)Nc2ccccc2N1 the results were PLCg1 inh inactive, ADAM17 inh inactive, KLK7 zymogen act inactive, sPLA2-III inh inactive, PLCb3 inh inactive and ADAM10 inh inactive.
`Nc1c(C(=O)N/N=C/c2ccc([N+](=O)[O-])cc2)cnn1-c1ccccc1` gave PLCg1 inh 10.5, ADAM17 inh inactive, KLK7 zymogen act inactive, sPLA2-III inh inactive, PLCb3 inh inactive, ADAM10 inh inactive, PLCgamma1 ctr inactive and PLCbeta3 conf inactive.
For O=C(Cc1cccs1)NCc1ccccc1Br the results were PLCg1 inh 12, ADAM17 inh inactive, KLK7 zymogen act inactive, sPLA2-III inh inactive, PLCb3 inh inactive, ADAM10 inh inactive, PLCgamma1 ctr inactive and PLCbeta3 conf inactive.
Cc1ccc(/C=C/C(=O)NCc2cccs2)cc1 was read as PLCg1 inh inactive, ADAM17 inh inactive, KLK7 zymogen act inactive, sPLA2-III inh inactive, PLCb3 inh 12.8, ADAM10 inh inactive, PLCgamma1 ctr inactive and PLCbeta3 conf inactive.
Screening CCCCn1cc([N+](=O)[O-])nc1C returned PLCg1 inh inactive, ADAM17 inh inactive, KLK7 zymogen act inactive, sPLA2-III inh inactive, PLCb3 inh inactive and ADAM10 inh inactive.
Screening CCN(CC)C(=O)c1ncn2c1C(=O)N[C@H](C)C2 returned PLCg1 inh inactive, ADAM17 inh inactive, KLK7 zymogen act inactive, sPLA2-III inh inactive, PLCb3 inh inactive and ADAM10 inh inactive.
For COc1ccc(-n2c(N)c(C#N)c3ccc([N+](=O)[O-])cc3c2=O)cc1 the results were PLCg1 inh inactive, ADAM17 inh inactive, KLK7 zymogen act inactive, sPLA2-III inh inactive, PLCb3 inh inactive and ADAM10 inh inactive.
C[C@H]1[C@@H](c2ccccc2)Oc2ccc(Cl)cc2S(=O)(=O)N1Cc1ccc(Cl)cc1 was read as PLCg1 inh inactive, ADAM17 inh inactive, KLK7 zymogen act inactive, sPLA2-III inh inactive, PLCb3 inh inactive and ADAM10 inh inactive.
Screening O=C(NCCCN1CCCC1=O)NC1CCCCC1 returned PLCg1 inh inactive, ADAM17 inh inactive, KLK7 zymogen act inactive, sPLA2-III inh inactive, PLCb3 inh 11, ADAM10 inh inactive, PLCgamma1 ctr inactive and PLCbeta3 conf inactive.
Screening O=C(Nc1ccc(C(O)(C(F)(F)F)C(F)(F)F)cc1)c1c(F)cccc1F returned PLCg1 inh inactive, ADAM17 inh inactive, sPLA2-III inh inactive, PLCb3 inh inactive and ADAM10 inh inactive.
Screening CC1(Cc2ccc(F)cc2)C(=O)Nc2c(Cl)ccc(Cl)c21 (centres undefined) returned PLCg1 inh inactive, ADAM17 inh inactive, KLK7 zymogen act inactive, sPLA2-III inh inactive, PLCb3 inh inactive and ADAM10 inh inactive.

Source: PubChem BioAssay
